In PubChem BioAssay (NCATS):
Values joined by “and” are separate entries in the source; they are usually repeats but may differ in a detail not shown here. Equal values may be shown once. A number with no mark means an inactive call. Results filed as inconclusive are left out. The source holds several records for some structures; these can differ, active in one and inactive in another. Active and inactive are the calls of the source. Unless noted, the call rests on the fitted dose curve; in most records, active means well fitted curve in the direction sought with a large enough effect; inconclusive means small, poorly fitted or top-dose-only effect, or another doubt; inactive means no such curve, though single readings can be large; an effect the other way counts as inactive or inconclusive.

Assays:
[1] = test system: SKOV3; assay: Primary qHTS to identify gynecologic anti-cancer compounds using libraries of approved drugs and bioactive compounds (AID 1345084); details: Gynecologic cancer cell panel viability, ATPlite luminescence, 48 h; series mostly up to 57.5 µM; further: nearly all actives have a fitted effect of over 55% in size; further: potency means the concentration at half of the fitted maximal effect
Method in brief: (§1)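 Cytotoxicity screen measuring ATP content by luciferase luminescence. Each compound is applied at five concentrations for 48 h at 37 C with 5% CO2.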

[2] = test system: Tov-21-G; assay: as above; details: Gynecologic cancer cell panel viability, ATPlite luminescence, 48 h; series mostly up to 57.5 µM
Method in brief: as §1

[3] = test system: Tov112D; assay: as above; details: Gynecologic cancer cell panel viability, ATPlite luminescence, 48 h; series mostly up to 57.5 µM
Method in brief: as §1

[4] = test system: astro; assay: Drug repurposing screens with cells derived from glioblastoma tumor samples (AID 1345199); details: viability, ATP luminescence, 48 h; series mostly up to 45.9 µM; further: nearly all actives have a fitted effect of over 40% in size; further: potency means the concentration at half of the fitted maximal effect; on activity, negative = cell killing: on the % scale 0 is the no-effect control and ±100 the full control effect
Method in brief: (§2)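 Primary testing used CD133+ neurospheres from four GBM patients, seven concentrations, 48 h exposure and ATP-based viability; confirmation added three slower-growing patient lines.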

[5] = as above; details: GBM patient neurospheres viability, ATP luminescence, 48 h
Method in brief: as §2

[6] = test system: PA-1; assay: Primary qHTS to identify gynecologic anti-cancer compounds using libraries of approved drugs and bioactive compounds (AID 1345084); details: Gynecologic cancer cell panel viability, ATPlite luminescence, 48 h; series mostly up to 57.5 µM; further: nearly all actives have a fitted effect of over 55% in size; further: potency means the concentration at half of the fitted maximal effect
Method in brief: as §1

[7] = target: Nuclear receptor subfamily 1 group I member 2 (Rattus norvegicus) (UniProt Q9R1A7); assay: qHTS assay for small molecule activators of the rat pregnane X receptor (rPXR) signaling pathway (AID 651751; call rule not given here; further: 0% is about no effect); details: rPXR reporter cells, luciferase (One-Glo), 24 h
Sequence of Nuclear receptor subfamily 1 group I member 2 (Rattus norvegicus) (Q9R1A7 whole entry, looked up): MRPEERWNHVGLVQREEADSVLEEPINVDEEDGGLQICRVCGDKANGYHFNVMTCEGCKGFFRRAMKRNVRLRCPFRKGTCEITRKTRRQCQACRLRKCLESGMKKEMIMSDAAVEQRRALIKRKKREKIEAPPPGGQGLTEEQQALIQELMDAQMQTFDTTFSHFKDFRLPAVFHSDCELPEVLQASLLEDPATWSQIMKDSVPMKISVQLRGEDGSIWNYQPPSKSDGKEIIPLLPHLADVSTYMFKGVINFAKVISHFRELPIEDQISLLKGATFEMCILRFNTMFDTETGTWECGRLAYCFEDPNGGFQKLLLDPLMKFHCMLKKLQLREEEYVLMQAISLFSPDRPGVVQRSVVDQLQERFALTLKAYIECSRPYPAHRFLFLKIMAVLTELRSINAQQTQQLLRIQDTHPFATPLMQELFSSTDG

[8] = qHTS assay for small molecule activators of the human pregnane X receptor (PXR) signaling pathway (AID 720659; call rule not given here; further: 0% is about no effect)
[9] = at 45.9 µM (top of the series), tumour line B
[10] = at 45.9 µM (top of the series), tumour line D
[11] = at 46 µM (top of the series), tumour line A

COC1CC(=C(c2cccs2)c2cccs2)C[N+](C)(C)C1 (stereo not given)
outcome [1]: inactive
Potency [2]: inactive
Potency [3]: inactive
Potency [4]: inactive

C[C@](O)(CS(=O)(=O)c1ccc(F)cc1)C(=O)Nc1ccc(C#N)c(C(F)(F)F)c1
activity, negative = cell killing [5, 9]: -21.4%
Potency ([5]; tumour line A): 12.6 µM (active)

CN1C(=O)CC(=O)N(c2ccccc2)c2cc(Cl)ccc21
activity, negative = cell killing [5, 9]: -10.8%
activity, negative = cell killing [5, 10]: -2.22%
activity, negative = cell killing [5, 11]: -21.5%

Nc1ccc([As](=O)(O)O)cc1
Potency [6]: inactive
Potency [2]: inactive
Potency [3]: inactive
activity, negative = cell killing [5, 9]: -5.35%
activity, negative = cell killing [5, 10]: -5.12%
activity, negative = cell killing [5, 11]: -21.8%
Potency [4]: inactive
max response [7]: 3.51%
outcome [8]: inactive

CN=C1CN(O)C(c2ccccc2)=c2cc(Cl)ccc2=N1
activity, negative = cell killing [5, 9]: -15.1% and 1.01%
activity, negative = cell killing [5, 10]: -14.7% and -15.6%
Potency ([5]; tumour line A): 11.2 µM (active)
Potency [4]: inactive

CCCC(C)(COC(N)=O)COC(N)=O
activity, negative = cell killing [5, 9]: 0.449%
activity, negative = cell killing [5, 10]: -14.8%
activity, negative = cell killing [5, 11]: -19.1%
Potency [4]: inactive
max response [7]: 3.06% and 3.91%

C[C@]12CCC(=O)C=C1CC[C@@H]1[C@@H]2CC[C@]2(C)C(=O)CC[C@@H]12
outcome [1]: inactive
Potency [2]: inactive
Potency [3]: inactive
activity, negative = cell killing [5, 9]: -22.1%
Potency ([5]; tumour line A): 10 µM (active)
Potency [4]: inactive
max response [7]: 5.29% and 4.66%

C[C@]12CC[C@@H]3c4ccc(OC(=O)N(CCCl)CCCl)cc4CC[C@H]3[C@@H]1CC[C@@H]2O
activity, negative = cell killing [5, 9]: -7.93%
activity, negative = cell killing [5, 10]: -5.83%
activity, negative = cell killing [5, 11]: -29.8%

O=C1Nc2ccc(Cl)cc2C(c2ccccc2)=NC1O (stereo not given)
activity, negative = cell killing [5, 9]: -7.13%
activity, negative = cell killing [5, 10]: -25.5%
activity, negative = cell killing ([5]; at 91.6 µM (top of the series), tumour line B): -11.1%
activity, negative = cell killing ([5]; at 91.6 µM (top of the series), tumour line D): -11.5%
Potency ([5]; tumour line A): 39.8 µM (active)
Potency [4]: inactive

CCCN(CCC)C(=O)Cc1c(-c2ccc(Cl)cc2)nc2ccc(Cl)cn12
outcome [1]: inactive
Potency [2]: inactive
Potency [3]: inactive
activity, negative = cell killing [5, 9]: -4.08%
Potency ([5]; tumour line A): 10 µM (active)
Potency [4]: inactive

Cc1nnc2n1-c1ccc(Cl)cc1C(c1ccccc1Cl)=NC2
activity, negative = cell killing [5, 9]: -10.7%
activity, negative = cell killing [5, 10]: -8.42%
activity, negative = cell killing [5, 11]: -36.4%
Potency [4]: inactive

COc1cccc2c1C(=O)c1c(O)c3c(c(O)c1C2=O)C[C@@](O)(C(=O)CO)CC3OC1CC(N2CCOC(OC)C2)C(O)C(C)O1 (stereo not given in full)
Potency [2]: 0.1 µM (active)
Potency [3]: 0.1 µM (active)

Oc1ccc(Cl)cc1
Potency [6]: inactive
Potency [2]: inactive
Potency [3]: inactive
activity, negative = cell killing [5, 9]: -7.37%
activity, negative = cell killing [5, 10]: -24.9%
activity, negative = cell killing [5, 11]: -26.5%
max response [7]: 5.25%
outcome [8]: inactive

Clc1ccc2c(c1)C(c1ccccc1)=NCc1nncn1-2
activity, negative = cell killing [5, 9]: -7.06%
activity, negative = cell killing [5, 10]: 3.75%
Potency [4]: inactive

Nc1ccccc1C(=O)O
Potency [6]: inactive
Potency [2]: inactive
Potency [3]: inactive
activity, negative = cell killing [5, 9]: 2.36%
activity, negative = cell killing [5, 10]: -8.9%
activity, negative = cell killing [5, 11]: -2.87%
max response [7]: -1.41%
outcome [8]: inactive

C[C@]1(O)CC[C@H]2[C@@H]3CCC4=CC(=O)CC[C@]4(C)[C@@]3(F)[C@@H](O)C[C@@]21C
activity, negative = cell killing [5, 9]: -7.52%
activity, negative = cell killing [5, 10]: -21.3%
Potency ([5]; tumour line A): 35.5 µM (active)

O=P1(N(CCCl)CCCl)NCCCO1 (stereo not given)
Potency [6]: inactive
Potency [2]: inactive
Potency [3]: inactive
activity, negative = cell killing [5, 9]: -0.921%
activity, negative = cell killing [5, 10]: 1.42%
Potency [4]: inactive
max response [7]: 6.19% and -0.989%
outcome [8]: inactive
